Compounds with a hit are over-represented: about 5.3% of the library has one in this group of screens.
Six1-Eya2 inh – inhibitors of human Six1/Eya2 interaction; AlphaScreen GST-Six1/His-Eya2 binding, biochemical; active compounds read low; activity change, % (concentration not given with the values); hit rate 0.56% among 360,000; AID 651725; in the data active = activity change below about -65%; inconclusive = mostly about -30% to -63%; note: % is set by controls: 0 for no effect and ±100 for the full control effect
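AlphaScreen with GST-Six1 and His-Eya2 (5X mix: 250 nM and 500 nM), glutathione donor and nickel acceptor beads; buffer 50 mM Tris pH 8.0, 300 mM NaCl, 1 mM TCEP; 1 h at 37 C in the dark.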
HP1b chromo inh – inhibitors of HP1-beta chromodomain binding to methylated histone tails | AID 540317 | P83916 | hit rate 0.56% among 390,000 | Potency, µM (doses to about 114 µM), for the others: at the highest dose activity change, negative = inhibition, most hits filed as inhibitors | AlphaScreen HP1-beta / biotin-H3K9me3 peptide binding; note: potency is the fitted concentration of half-maximal effect; nearly all actives have a fitted effect of over 70% in size
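HP1-beta protein (50 nM final) preincubated 30 min at room temperature with biotinylated H3(1-18)K9me3 peptide (50 nM) in PBS pH 7.4, 0.01% Tween-20, then compound added for 30 min. AlphaScreen streptavidin donor/nickel chelate acceptor beads (10 ug/mL final), 30 min dark, luminescence read.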
BAZ2B inh – inhibitors of human BAZ2B bromodomain | Q9UIF8 | AlphaScreen BAZ2B-H3K14Ac peptide displacement | Potency, µM (highest dose often 114 µM), inactives show at the highest dose activity change, negative = inhibition, most hits filed as inhibitors | hit rate 4.4% among 360,000; note: potency is the fitted concentration of half-maximal effect; % is set by controls: 0 for no effect and ±100 for the full control effect; nearly all actives have a fitted effect of over 60% in size
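Complex of BAZ2B and biotin-H3K14Ac (50 nM apiece) forms over 30 min at RT, then faces library compounds up to 110 uM for another 30 min; AlphaScreen beads added, 20 min dark incubation, luminescence read.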
JMJD2A Tudor inh – JMJD2A Tudor domain (human) inhibition; O75164; Potency, µM (doses to about 114 µM), for the others: top-dose activity change, negative = inhibition, actives largely listed as inhibitors; AID 504339; AlphaScreen JMJD2A-Tudor / H3K4me3 peptide binding; hit rate 4.4% among 390,000; note: potency is the fitted concentration of half-maximal effect; % is set by controls: 0 for no effect and ±100 for the full control effect; nearly all actives have a fitted effect of over 50% in size
CtBP-E1A inh – blocks the CtBP interaction with E1A | AlphaScreen GST-E1A/His-CtBP binding, 1536-well; active compounds read low | activity change, % (no concentration beside the values) | hit rate 0.49% among 340,000 | AID 651724; in the data active = activity change below about -65%; inconclusive = mostly about -30% to -63%; note: % is set by controls: 0 for no effect and ±100 for the full control effect
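Steps: dispense buffer (Tris pH 8.0, NaCl 300 mM, TCEP 1 mM, BSA, Tween 20); add 5X protein mix (GST-E1A, His-CtBP, 125 nM each); pin 23 nL compound; 2 h at 37 °C, dark; add 5X beads (50 ug/mL); 1 h; read.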
TDP1 block – inhibitors of human tyrosyl-DNA phosphodiesterase TDP1. hit rate 0.28% among 350,000. Potency, µM (highest dose often 130 µM), for inactives: at the top dose activity change, negative = inhibition, most hits filed as inhibitors. Q9NUW8. AID 485290. recombinant TDP1, AlphaScreen DNA substrate cleavage; note: potency is the fitted concentration of half-maximal effect; % is set by controls: 0 for no effect and ±100 for the full control effect; nearly all actives have a fitted effect of over 40% in size
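Enzyme-compound mixtures sat 15 min at room temperature, followed by a 5 min reaction with 15 nM final substrate and 10 min with AlphaScreen beads. Recombinant human Tdp1 was used at 1 nM final.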
Starred values were filed as active, the others as inactive; u = inconclusive; x = no result given; [ ] = another dose, or the depositor's remark. Unless noted, calls come from the whole dose curve; as a rule, active = well fitted inhibition curve with a large enough effect; inconclusive = small, poorly fitted or top-dose-only effect; inactive = no such curve, though single readings can be large or run the other way.

SMILES	Six1-Eya2 inh	HP1b chromo inh	BAZ2B inh	JMJD2A Tudor inh	CtBP-E1A inh	TDP1 block
O=C1c2cc(O)cc(O)c2C(=O)c2c1cc(O)c([C@@H](CO)CCO)c2O	u	u	x	79µM*	u	x
COc1ccc(-n2nc3c(N4CCC(C(=O)NCc5ccccc5C)CC4)nnc(C)c3c2C)cc1	-1	54%	u	-21%	-2	-13%
Cn1c2cc(S(C)=O)sc2c2cnn(Cc3ccccc3F)c(=O)c21 (stereo unspecified)	x	x	x	-18%	x	1%
COc1ccccc1NC(=O)C1=C(C)Nc2nc(SCc3ccccc3F)nn2C1c1cccnc1 (stereo unspecified)	x	16%	-29%	-10%	x	9%
CC(C)C[C@@H]1NC(=O)[C@H](Cc2ccc(O)cc2)NC(=O)[C@H](CCC(N)=O)NC(=O)c2cc([N+](=O)[O-])cc(I)c2NCC[C@@H](C(N)=O)NC1=O	x	x	50µM*	x	x	4%
CCCS(=O)(=O)N1CCN(c2ccccn2)CC1	3	13%	-7%	-18%	10	1%
C=CCn1c(SCC(=O)NCCOC)nc2scc(-c3ccco3)c2c1=O	-9	2%	u	79µM*	-3	u
COc1ccccc1Cn1c(CNS(=O)(=O)c2cccc([N+](=O)[O-])c2)nc2cccnc21	x	13%[57 µM]	2%	u	x	11%
COc1ccc(-c2nc3ccc(C)cn3c2NCc2ccccc2)cc1SC1CCCCC1	-4	34%	50µM*	79µM*	-13	x
O=C1NC(c2ccc(Cl)cc2)=COc2ccccc21	9	19%	1%	-1%	-8	5%
Nn1c(SC/C=C/c2ccccc2)nnc1-c1cccnc1	6	10%	2%	-17%	-1	10%
CN(C(=O)CSc1nc2ccccc2n1CC(=O)N(C)c1ccc(F)cc1)c1ccccc1	x	29%	-13%	-17%	x	4%
CC1=C(c2ccc(C)c(C)c2)S(=O)(=O)N=C1N1CCC(C(=O)N2CCCCC2)CC1	x	-10%	-9%	-11%	x	7%
COc1cc(OC)cc(-c2c(-c3cccs3)c3cc(-c4ccc(N(C)C)nc4)ccc3n2C)c1	-2	14%	56µM*	u	-1	2%
Cc1ccc(-c2nnc(SCC(=O)NCC3CCCO3)n2C)cc1 (stereo unspecified)	11	7%	7%	-9%	7	3%
C#CCOCCOCCOCCNc1nc(N2CCN(C(=O)[C@H]([C@@H](C)CC)n3cc([C@@H](N)Cc4ccc(O)cc4)nn3)CC2)nc(N2CCN(C(=O)[C@H](CCCCN)n3cc([C@@H](N)C(C)CC)nn3)CC2)n1 (stereo partly specified)	-15	-2%	79µM*	50µM*	-23	4%
CCCC1=Nc2cc(C(=O)NC3CCCC3)ccc2Sc2ccc(C)cc21	x	11%	-14%	-8%	x	0%
Oc1c(N=Nc2nn[nH]n2)ccc2ccccc12	-76*	x	x	x	u	x
CCOC(=O)c1cc(C#N)c(SCC(=O)O)[nH]c1=O	-15	12%	u	32µM*	0	-3%
O=C(CSc1ccc(-c2ccccn2)nn1)c1ccccc1	-86*	37%	3.5µM*	7.1µM*	-88*	2%
CCOC(=O)c1c(-c2ccc(Br)cc2)csc1NC(=O)c1ccc(C(C)(C)C)cc1	x	47%	2%	-3%	x	-1%[12.3 µM]
Cc1cc(C)cc(NC(=O)Cc2ccc(-n3cccc3)cc2)c1	0	28%	-9%	11%[57.1 µM]	-3	2%
CCOc1ccc(C2c3c(-c4ccc(C)cc4)n[nH]c3C(=O)N2c2ccc(Cl)cc2)cc1 (stereo unspecified)	x	26%	x	-30%	x	7%
CCn1c(C)c(C)c2cc(C(=O)N3CCN(c4ccccc4)CC3)ccc21	u	u	28µM*	45µM*	u	14%
COc1ccccc1CNC(=O)CNC(=O)N1CC(=O)Nc2ccccc21	-1	33%	-13%	3%	0	5%
O=C(NC(=S)NNC(=O)c1cnccn1)c1ccc(Cl)cc1	-92*	14%	3.2µM*	22µM*	-95*	5%
COC(=O)c1ccc2c(=O)n(CCCN3CCOCC3)c(=S)[nH]c2c1	-1	21%	-3%	-34%	-2	2%

Screening data deposited in PubChem by National Center for Advancing Translational Sciences (NCATS).
